From PubChem BioAssay (NCATS)
Inconclusive results are not listed. A number with no mark means an inactive call. Calls come from the whole dose curve; as a rule, active = well fitted inhibition curve with a large enough effect; inconclusive = small, poorly fitted or top-dose-only effect; inactive = flat fitted curve, though single readings scatter.

target: Calcium and integrin-binding protein 1 (Homo sapiens) (UniProt Q99828); assay: Primary qHTS for Identification of Calcium Integrin Binding Protein 1 (CIB1) Competitor (AID 1508620); conditions: CIB1-GST / FITC-alphaIIb peptide fluorescence polarization; series mostly up to 114 µM; activity change, negative = inhibition: at the top concentration;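 note: GST tagged CIB1 binding a fluorescein labelled alphaIIb integrin peptide tracer; top concentration of the series differs between compounds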
Procedure, shortened: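 CIB1-GST (1 uM final) and compound incubated 15 min at room temperature before adding FITC-alphaIIb peptide tracer (100 nM final). Competition for binding read by fluorescence polarization (ex 480, em 540) after another 15 min at room temperature.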
% is set by controls: 0 for no effect and ±100 for the full control effect.

Chain of Calcium and integrin-binding protein 1 (Homo sapiens) (Q99828 whole entry, looked up): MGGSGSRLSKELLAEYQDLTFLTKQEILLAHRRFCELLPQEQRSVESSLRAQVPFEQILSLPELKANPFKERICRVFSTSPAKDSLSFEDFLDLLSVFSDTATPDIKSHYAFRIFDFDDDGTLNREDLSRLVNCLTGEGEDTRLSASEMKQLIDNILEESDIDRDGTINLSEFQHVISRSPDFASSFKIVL

Row | Structure (SMILES) | activity change, negative = inhibition
1 | CC(C)(C)NCCCNC(=O)c1cccc(Br)c1 | 3.75%
2 | C=C1C(=O)O[C@H]2[C@H]1CC/C(C)=C/CC[C@@]1(C)O[C@@H]21 | -6.51%
3 | CC[C@@H](N)CNc1ccnc(-c2cc(-c3cnn(C)c3)ccc2O)n1 | -1.3%
4 | CN[C@H](C(=O)N[C@H](C(=O)N(C)[C@H](/C=C(\C)C(=O)O)C(C)C)C(C)(C)C)C(C)(C)c1ccccc1 | 1.14%
5 | COc1c2c(c(C)c3c1C(=O)OC3)OC1(C)CC(O)C(C(C)(C)O)C(C)(CCC(=O)O)C1C2 (configuration not stated) | -6.1% [at 57.7 µM]
6 | Cc1cccc(/C=N/Nc2cc(N3CCOCC3)n3nc(-c4ccncc4)cc3n2)c1 | -2.65%
7 | C[C@@H]1O[C@@H](O[C@@H]2[C@@H](O)[C@H](O[C@H]3[C@H](O[C@H]4CC[C@@]5(C)C(CC[C@]6(C)C5CC=C5[C@@H]7CC(C)(C)CC[C@]7(C(=O)O[C@@H]7O[C@H](CO)[C@@H](O)[C@H](O)[C@H]7O[C@@H]7O[C@@H](C)[C@H](O[C@@H]8O[C@@H](C)[C@H](O)[C@@H](O)[C@H]8O)[C@@H](O)[C@H]7O)CC[C@]56C)[C@@]4(C)CO)O[C@H](C(=O)O)[C@@H](O)[C@@H]3O)O[C@H](CO)[C@H]2O)[C@H](O)[C@H](O)[C@H]1O (some centres not stated) | 4.5% [at 12.4 µM]
